The whole screen tested about 270,000 compounds, of which about 5,800 (2.1%) were called active. Another 16% or so got no clear call; they are omitted. The rule behind the calls is not given here. Shown is part of a subset that was picked to be rich in actives.
Molecular target: Microtubule-associated protein tau (Homo sapiens) (UniProt P10636)
Assay: qHTS for Inhibitors of Tau Fibril Formation, Thioflavin T Binding. [Related pubchem assays: 596 ]

Sequence of Microtubule-associated protein tau (Homo sapiens) (P10636 whole entry): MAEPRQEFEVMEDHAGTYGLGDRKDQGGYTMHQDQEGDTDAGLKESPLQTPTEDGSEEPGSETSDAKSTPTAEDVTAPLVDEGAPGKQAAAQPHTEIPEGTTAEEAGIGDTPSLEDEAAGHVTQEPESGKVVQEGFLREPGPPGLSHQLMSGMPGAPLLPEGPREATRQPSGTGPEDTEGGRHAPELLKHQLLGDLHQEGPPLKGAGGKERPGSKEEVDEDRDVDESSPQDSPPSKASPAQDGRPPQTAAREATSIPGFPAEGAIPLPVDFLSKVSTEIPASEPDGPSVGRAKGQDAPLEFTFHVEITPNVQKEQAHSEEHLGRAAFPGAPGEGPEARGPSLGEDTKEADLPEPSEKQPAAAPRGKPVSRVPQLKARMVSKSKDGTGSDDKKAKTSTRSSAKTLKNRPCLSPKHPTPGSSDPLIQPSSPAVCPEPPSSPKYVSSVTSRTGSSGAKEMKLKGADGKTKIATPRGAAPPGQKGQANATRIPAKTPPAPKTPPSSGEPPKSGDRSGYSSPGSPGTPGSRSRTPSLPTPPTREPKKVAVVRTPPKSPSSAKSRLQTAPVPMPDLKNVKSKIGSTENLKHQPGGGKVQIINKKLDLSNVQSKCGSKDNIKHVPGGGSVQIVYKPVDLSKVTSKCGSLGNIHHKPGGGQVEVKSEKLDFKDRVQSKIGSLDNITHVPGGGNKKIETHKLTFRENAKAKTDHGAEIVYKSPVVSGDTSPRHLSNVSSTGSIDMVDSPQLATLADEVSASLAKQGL

SMILES	Potency
Cl[Te]1(Cl)OCCO1	5.62 µM (active)
